ChEMBL document CHEMBL3988442, “University of Dundee, Small-Polar-MMV Screening Library” (2021)
For some assays here: Entries with a potency or affinity are not part of this list.

What was measured:
Design in all cases: scale not given: direction of the effect not stated beside the values
[1] = target: Protein translocase subunit SecA (Escherichia coli (strain K12)) (UniProt P10408); assay: Assay to Identify E. coli SecA ATPase Inhibitors; format: functional; conditions: 30 µM
[2] = target: T1, Ubiquitin-activating enzyme e1, putative (Leishmania donovani (strain BPK282A1)) (UniProt E9BSI1); assay: Leishmania donovani Ubiquitin Activating Enzyme (LdE1); format: functional; conditions: 30 µM
T1 sequence (whole entry): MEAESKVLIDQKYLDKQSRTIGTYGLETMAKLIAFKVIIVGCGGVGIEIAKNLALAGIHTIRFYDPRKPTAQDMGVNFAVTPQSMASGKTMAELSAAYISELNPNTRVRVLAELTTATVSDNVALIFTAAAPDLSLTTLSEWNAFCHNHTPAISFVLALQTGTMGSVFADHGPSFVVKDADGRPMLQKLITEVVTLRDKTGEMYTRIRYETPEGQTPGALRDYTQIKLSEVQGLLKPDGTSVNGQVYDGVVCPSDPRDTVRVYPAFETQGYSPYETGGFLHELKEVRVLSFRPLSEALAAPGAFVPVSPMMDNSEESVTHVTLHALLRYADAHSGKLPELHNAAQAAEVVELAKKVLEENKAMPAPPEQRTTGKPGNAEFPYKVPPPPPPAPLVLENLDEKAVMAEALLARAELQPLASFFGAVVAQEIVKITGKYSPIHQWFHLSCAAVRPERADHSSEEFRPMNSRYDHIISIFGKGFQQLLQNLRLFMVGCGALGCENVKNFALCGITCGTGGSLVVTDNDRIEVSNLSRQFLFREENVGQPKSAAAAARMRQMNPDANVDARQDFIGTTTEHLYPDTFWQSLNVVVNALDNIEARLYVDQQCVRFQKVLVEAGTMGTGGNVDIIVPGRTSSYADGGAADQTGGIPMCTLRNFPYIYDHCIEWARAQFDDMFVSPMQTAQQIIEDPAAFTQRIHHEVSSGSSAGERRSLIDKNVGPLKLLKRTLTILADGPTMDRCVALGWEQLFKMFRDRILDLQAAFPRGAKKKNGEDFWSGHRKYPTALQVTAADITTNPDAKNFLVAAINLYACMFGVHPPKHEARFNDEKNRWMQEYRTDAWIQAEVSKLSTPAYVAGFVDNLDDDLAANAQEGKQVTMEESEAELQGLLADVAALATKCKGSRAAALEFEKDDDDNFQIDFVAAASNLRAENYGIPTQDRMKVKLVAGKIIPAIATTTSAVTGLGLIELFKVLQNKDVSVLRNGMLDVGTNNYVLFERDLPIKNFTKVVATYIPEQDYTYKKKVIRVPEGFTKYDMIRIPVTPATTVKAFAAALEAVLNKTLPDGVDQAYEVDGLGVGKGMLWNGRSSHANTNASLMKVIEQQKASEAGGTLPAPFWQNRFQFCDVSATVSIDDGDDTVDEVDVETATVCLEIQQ

[3] = target: AMP-activated protein kinase, AMPK (Homo sapiens) (UniProt P54646+O43741+P54619+Q9UGJ0+Q9Y478+Q13131+Q9UGI9); assay: AMP-dependent Kinase enzyme assay. An in vitro enzyme assay that detects ADP turnover that is directly proportional to AMPK activity. This uses naive AMPK that is activated during the assay with MK-8722; format: functional; conditions: 30 µM
[4] = target: Sialic acid-binding Ig-like lectin 9 (Homo sapiens) (UniProt Q9Y336); assay: Hs-Siglec9 ALPHAscreen SOP 20170721; conditions: 10 µM
[5] = tested on: Trypanosoma cruzi; assay: Trypanosoma cruzi phosphomannomutase and mannose-1-phosphate guanylyltransferase assay; format: functional; conditions: 10 µM
[6] = target: T2, Arginase-2, mitochondrial (Homo sapiens) (UniProt P78540); assay: in vitro enzyme assay to detect the production of urea directly proportional to the activity of Arginase II; format: functional; conditions: 33.3 µM; note: in the data most compounds retested in dose-response had high values
T2 sequence (whole entry): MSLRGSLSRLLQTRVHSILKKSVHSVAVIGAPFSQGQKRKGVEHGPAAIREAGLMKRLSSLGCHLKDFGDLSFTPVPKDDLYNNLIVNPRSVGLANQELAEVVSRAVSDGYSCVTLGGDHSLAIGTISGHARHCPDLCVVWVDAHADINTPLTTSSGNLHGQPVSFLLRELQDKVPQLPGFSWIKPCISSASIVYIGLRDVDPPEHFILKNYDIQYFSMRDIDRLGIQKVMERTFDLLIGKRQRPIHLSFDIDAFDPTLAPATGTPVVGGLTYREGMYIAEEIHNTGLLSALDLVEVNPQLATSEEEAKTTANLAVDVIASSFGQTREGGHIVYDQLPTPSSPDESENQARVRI

[7] = target: T3, Proteasome subunit beta (Trypanosoma cruzi) (UniProt O96673); assay: Trypanosoma cruzi proteasome chymotrypsin-like activity (TcProtChymo) assay.; note: in the data most compounds retested in dose-response had high values; format: functional; conditions: 9.37 µM
T3 sequence (whole entry): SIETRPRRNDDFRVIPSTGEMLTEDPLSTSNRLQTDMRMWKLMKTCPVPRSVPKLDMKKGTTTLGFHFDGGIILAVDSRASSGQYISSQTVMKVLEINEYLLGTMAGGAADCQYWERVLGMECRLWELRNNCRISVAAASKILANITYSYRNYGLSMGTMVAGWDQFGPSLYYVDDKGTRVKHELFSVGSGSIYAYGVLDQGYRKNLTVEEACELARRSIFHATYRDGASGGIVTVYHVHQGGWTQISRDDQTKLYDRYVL

[8] = species on record: Homo sapiens; assay: To identify inhibition of the IFN signalling (Jak-Stat) pathway via expression of an eGFP reporter gene under the control of an IFN-stimulated response element (ISRE) containing MxA promoter.; format: functional; conditions: 30 µM
[9] = target: T4, Tyrosyl-tRNA synthetase, putative (Trypanosoma cruzi (strain CL Brener)) (UniProt Q4DSP6); assay: Trypanosoma cruzi tyrosyl tRNA synthetase (TcYRS) _High Tyrosine SOP; format: functional; conditions: 30 µM; note: in the data most compounds retested in dose-response had high values
T4 sequence (whole entry): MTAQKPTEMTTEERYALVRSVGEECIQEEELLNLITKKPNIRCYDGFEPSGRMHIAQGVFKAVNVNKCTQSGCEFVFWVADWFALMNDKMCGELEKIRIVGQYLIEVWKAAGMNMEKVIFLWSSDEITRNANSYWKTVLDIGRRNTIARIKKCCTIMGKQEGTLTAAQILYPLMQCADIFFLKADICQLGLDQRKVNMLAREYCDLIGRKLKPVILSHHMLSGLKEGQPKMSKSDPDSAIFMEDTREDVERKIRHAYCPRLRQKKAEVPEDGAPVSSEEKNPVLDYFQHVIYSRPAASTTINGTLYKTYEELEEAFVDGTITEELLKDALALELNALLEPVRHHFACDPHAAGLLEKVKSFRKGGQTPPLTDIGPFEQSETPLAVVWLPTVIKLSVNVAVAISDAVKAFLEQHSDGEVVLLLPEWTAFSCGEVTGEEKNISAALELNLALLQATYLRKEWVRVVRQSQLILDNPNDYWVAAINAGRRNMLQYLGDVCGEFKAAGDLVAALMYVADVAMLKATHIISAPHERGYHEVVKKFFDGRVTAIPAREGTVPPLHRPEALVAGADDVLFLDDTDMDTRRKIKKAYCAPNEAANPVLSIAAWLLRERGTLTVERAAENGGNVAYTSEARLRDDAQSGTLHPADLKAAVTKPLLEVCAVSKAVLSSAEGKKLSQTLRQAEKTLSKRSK

[10] = target: T4, Tyrosyl-tRNA synthetase, putative (Trypanosoma cruzi (strain CL Brener)); assay: Trypanosoma cruzi tyrosyl tRNA synthetase (TcYRS) SOP; format: functional; conditions: 30 µM
[11] = target: Chromo domain-containing protein 1 (Saccharomyces cerevisiae (strain ATCC 204508 / S288c) (Baker's yeast)) (UniProt P32657); assay: ScCHD-1 Enzyme Inhibition Assay; format: functional; conditions: 30 µM; note: in the data most compounds retested in dose-response had high values
Chromo domain-containing protein 1 (Saccharomyces cerevisiae (strain ATCC 204508 / S288c) (Baker's yeast)), sequence (P32657 whole entry, the tested form may be a part): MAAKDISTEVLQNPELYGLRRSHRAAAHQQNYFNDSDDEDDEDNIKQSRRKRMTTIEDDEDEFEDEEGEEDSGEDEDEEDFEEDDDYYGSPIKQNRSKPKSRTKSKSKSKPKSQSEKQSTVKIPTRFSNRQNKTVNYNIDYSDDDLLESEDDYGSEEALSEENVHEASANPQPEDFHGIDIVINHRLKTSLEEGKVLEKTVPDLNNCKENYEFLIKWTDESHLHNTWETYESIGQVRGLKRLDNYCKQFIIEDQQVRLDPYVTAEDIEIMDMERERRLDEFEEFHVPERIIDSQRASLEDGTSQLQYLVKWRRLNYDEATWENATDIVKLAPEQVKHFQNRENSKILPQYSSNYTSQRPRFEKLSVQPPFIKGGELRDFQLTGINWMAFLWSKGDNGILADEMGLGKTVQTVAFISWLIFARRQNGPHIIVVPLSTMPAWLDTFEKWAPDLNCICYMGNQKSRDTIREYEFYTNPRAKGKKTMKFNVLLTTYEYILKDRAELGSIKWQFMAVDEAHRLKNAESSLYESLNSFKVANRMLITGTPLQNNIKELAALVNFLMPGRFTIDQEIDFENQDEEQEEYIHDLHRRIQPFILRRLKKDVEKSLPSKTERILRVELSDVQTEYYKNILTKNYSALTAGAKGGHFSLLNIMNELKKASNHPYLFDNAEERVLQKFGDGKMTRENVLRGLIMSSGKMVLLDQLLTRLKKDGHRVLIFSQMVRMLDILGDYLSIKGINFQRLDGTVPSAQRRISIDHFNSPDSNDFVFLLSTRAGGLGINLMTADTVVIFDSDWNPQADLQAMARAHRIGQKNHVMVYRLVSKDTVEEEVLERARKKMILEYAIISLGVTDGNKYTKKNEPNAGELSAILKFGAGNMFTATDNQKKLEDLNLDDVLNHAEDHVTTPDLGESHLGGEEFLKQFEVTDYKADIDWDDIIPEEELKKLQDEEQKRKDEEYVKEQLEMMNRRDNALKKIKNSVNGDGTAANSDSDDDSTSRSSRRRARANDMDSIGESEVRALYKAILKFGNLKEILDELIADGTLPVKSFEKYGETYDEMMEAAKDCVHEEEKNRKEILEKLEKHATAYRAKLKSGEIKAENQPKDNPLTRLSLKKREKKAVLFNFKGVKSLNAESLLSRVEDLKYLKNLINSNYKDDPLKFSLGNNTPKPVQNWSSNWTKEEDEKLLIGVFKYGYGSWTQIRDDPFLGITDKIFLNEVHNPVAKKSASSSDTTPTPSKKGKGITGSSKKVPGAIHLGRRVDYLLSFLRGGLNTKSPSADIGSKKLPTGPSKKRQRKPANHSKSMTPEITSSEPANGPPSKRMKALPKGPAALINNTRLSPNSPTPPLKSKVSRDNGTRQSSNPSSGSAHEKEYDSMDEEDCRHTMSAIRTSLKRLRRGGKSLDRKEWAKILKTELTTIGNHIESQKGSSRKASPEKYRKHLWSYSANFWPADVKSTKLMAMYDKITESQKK

Sialic acid-binding Ig-like lectin 9 (Homo sapiens), sequence (Q9Y336 whole entry): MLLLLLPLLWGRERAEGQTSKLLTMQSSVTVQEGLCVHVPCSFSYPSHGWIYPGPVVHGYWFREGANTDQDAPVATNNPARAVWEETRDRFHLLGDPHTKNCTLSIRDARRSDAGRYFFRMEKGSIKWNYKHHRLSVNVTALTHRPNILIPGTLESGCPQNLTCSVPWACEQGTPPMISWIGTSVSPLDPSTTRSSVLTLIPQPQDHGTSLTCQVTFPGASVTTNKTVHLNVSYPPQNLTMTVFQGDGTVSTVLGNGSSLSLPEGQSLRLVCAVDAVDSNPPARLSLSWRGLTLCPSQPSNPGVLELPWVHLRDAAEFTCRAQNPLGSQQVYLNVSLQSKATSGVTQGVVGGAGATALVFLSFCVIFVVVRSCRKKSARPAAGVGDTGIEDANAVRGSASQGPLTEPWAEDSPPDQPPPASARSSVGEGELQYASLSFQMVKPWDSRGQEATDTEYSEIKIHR
Protein translocase subunit SecA (Escherichia coli (strain K12)), sequence (P10408 whole entry): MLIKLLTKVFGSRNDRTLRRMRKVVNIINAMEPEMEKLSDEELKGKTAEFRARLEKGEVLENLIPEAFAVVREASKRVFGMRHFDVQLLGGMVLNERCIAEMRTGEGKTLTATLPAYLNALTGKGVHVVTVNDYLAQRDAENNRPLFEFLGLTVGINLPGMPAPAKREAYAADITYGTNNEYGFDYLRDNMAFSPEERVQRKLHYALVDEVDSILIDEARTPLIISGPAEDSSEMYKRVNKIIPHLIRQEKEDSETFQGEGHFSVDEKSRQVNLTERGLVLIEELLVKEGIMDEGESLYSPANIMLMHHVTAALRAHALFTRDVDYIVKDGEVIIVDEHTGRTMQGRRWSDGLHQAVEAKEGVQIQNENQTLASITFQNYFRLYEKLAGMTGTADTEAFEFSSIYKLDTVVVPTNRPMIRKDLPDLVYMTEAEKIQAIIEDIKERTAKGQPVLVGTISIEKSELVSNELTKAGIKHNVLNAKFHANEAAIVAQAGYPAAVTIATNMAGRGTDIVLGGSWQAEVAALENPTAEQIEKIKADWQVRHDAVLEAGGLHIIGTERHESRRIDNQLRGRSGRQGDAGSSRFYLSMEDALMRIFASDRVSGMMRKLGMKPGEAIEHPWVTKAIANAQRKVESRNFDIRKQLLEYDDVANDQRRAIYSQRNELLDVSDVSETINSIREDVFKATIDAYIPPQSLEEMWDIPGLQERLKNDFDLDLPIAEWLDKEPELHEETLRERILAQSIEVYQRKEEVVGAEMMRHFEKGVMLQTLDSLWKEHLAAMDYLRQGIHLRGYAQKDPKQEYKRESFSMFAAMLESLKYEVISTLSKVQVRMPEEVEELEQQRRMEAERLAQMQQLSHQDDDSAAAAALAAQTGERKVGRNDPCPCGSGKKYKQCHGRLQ

Row | Structure (SMILES) | Percent Effect [1] [%] | Percent Effect [2] [%] | Percent Effect [3] [%] | Percent Effect [4] [%] | Percent Effect [5] [%] | Percent Effect [6] [%] | Percent Effect [7] [%] | Percent Effect [8] [%] | Percent Effect [9] [%] | Percent Effect [10] [%] | Percent Effect [11] [%]
1 | O=C(CCc1ccccc1)C1CCCN(C(=O)c2ncc(F)cc2F)C1 (configuration not stated) | -4.95 | 5.48 | 0.372 | -8.02 | -1.18 | 2.73 | 9.94 | 2.79 | 5.38 | 10 | -1.5
2 | Cc1cccc(C(=O)N2C[C@@H]3OCCN(c4ncccn4)[C@@H]3C2)n1 | -4.13 | 5.33 | -3.52 | 4.37 | -2.7 | -8.78 | 7.35 | -6.79 | 5.21 | 0 | 0.315
3 | COc1ccc(C)cc1NC(=O)Nc1cnc(N2CCN(C)CC2)nc1 | -1.71 | 7.79 | 2.48 | -0.124 | 5.42 | -12.3 | 8.18 | 36.4 | 6.35 | 11.5 | -11.3
4 | Cn1ncc2c1CN(Cc1cccnc1)CC2COCC1CC1 (configuration not stated) | -0.107 | 2.74 | -3.62 | 3.4 | 6.55 | 4.79 | 12.6 | -15.1 | 4.17 | 8.64 | -7.87
5 | Cc1cnn(CC(C)NCc2nc(-c3ccco3)no2)c1 (configuration not stated) | -7.61 | 12.5 | -18.7 | 40.6 | 7.09 | 9.27 | 14.9 | 4.8 | 3.16 | 12.8 | 10.7
6 | CC(C)NC(=O)N1CCN(S(=O)(=O)C2CC2)CC2(CNC(=O)C2)C1 (configuration not stated) | -6.38 | 18.2 | 0.68 | 2.04 | 4.63 | 0.645 | 7.66 | 9.81 | 2.12 | 11.5 | -5.37
7 | Cc1nc(C)n(CC2CN(CCc3ccncc3)CCO2)n1 (configuration not stated) | -1.44 | 5.48 | 1.35 | 6.79 | 0.979 | 3.64 | 10.3 | 16.9 | 4.3 | 10 | -5.67
8 | Cc1n[nH]c(C)c1C1CCCN1C(=O)CNC(=O)C(C)(C)C (configuration not stated) | -0.905 | 8.22 | 0.299 | 14 | 2.74 | 20.9 | 11.5 | -2.46 | 0 | 5 | -4.49
9 | CN1N=C(C(=O)NCc2ccc3c(c2)CCCN3C)CCC1=O | -4.45 | 8.86 | 30.5 | -1.03 | 4.41 | 0.215 | 21.4 | 0.664 | 6.25 | 10.1 | -23
10 | CC(=O)N1CC(=O)N(c2cnn(C)c2)CC12CCN(Cc1ccsc1)C2 (configuration not stated) | -5.9 | 2.7 | -4.89 | 3.54 | -6.05 | -1.25 | 18.3 | 13.5 | 3.96 | 3.66 | -3.49
11 | COCC(=O)N1CCCC2(CCN(c3ccsc3)C2=O)C1 (configuration not stated) | -5.59 | 2.67 | 5.83 | -0.603 | -1.18 | -0.699 | -5.73 | 26.1 | 0 | -1.28 | 4.35
12 | O=C1CC(NCc2ccncc2)CN1Cc1cccc(F)c1 (configuration not stated) | -3.06 | -2.7 | -0.958 | 0.392 | -2.9 | -2.86 | 11.6 | -9.68 | 1.59 | 2.44 | -0.358
13 | COc1ccccc1OCC(=O)NS(=O)(=O)c1cc(F)ccc1F | -2.96 | -2.7 | 1.01 | 2.58 | -5.99 | 0 | 0.345 | 0.0392 | 0.529 | 4.88 | -1.41
14 | COc1ccc(CS(=O)(=O)CC(=O)NCC2CC2)cc1F | -1.25 | 10.5 | 6.04 | -2.71 | 1.66 | 5.92 | 15.6 | 8.09 | 6.38 | 18.2 | -4.08
15 | CC(C)Oc1ccc(CSc2nnc(CN3CCCC3=O)o2)cc1 | -7.37 | -5.33 | -6.5 | 10 | 8.28 | 1.04 | 9.24 | 13.4 | 1.64 | 6.17 | -3.99
16 | OCCOc1nc(-c2ccccc2Cl)no1 | -1.86 | 11 | -5.12 | 4.94 | 4.9 | 18.6 | 20.4 | 24.7 | 6.45 | 20 | -5.57
17 | O[C@H]1[C@H](n2cc(-c3ccccc3)nn2)c2ccccc2C12CCNCC2 | -1.97 | 6.94 | -7.62 | 0.48 | 1.65 | -1.77 | 10.2 | 12.5 | 5.26 | 15.4 | -2.48
18 | CN(C(=O)C1CCCCC1)[C@@H]1CCC[C@@H](N2CCOCC2)[C@@H]1O | -3.72 | 4.05 | 0.0373 | 6.37 | 1.78 | -2.09 | 6.86 | 8.21 | 1.07 | 3.9 | 74.8
19 | CN(Cc1ncc[nH]1)CC(c1cccs1)N1CCOCC1 (configuration not stated) | -0.354 | 13.5 | -12.7 | -6.28 | 4.92 | -1.29 | 12.4 | 17.4 | 11.9 | 23.2 | -5.94
20 | CN(Cc1ccc(OC(F)F)cc1)C(=O)CS(=O)(=O)c1ccc(Cl)cc1 | -4.93 | -2.7 | -0.333 | 6.3 | 8.49 | -1.91 | 0.345 | 3.29 | -5.82 | 0 | -1.75
21 | Cc1ccsc1CNC(=O)Cc1c(C)nc2c(c1C)c(=O)[nH]n2C | -4.14 | 10.4 | 5.94 | 8.57 | -2.06 | 2.32 | 5.25 | 21.2 | 2.86 | 11.8 | -20.4
22 | CC(C)n1cc(CN2CCCN(C(=O)c3ccc[nH]3)CC2)cn1 | -1.88 | 13.5 | -0.748 | -5.21 | 2.73 | 15.8 | 20.2 | -10.5 | 12.9 | 13.4 | -0.327
